# Records with an inconclusive call do not appear. Where a call stands in place of a potency, no number is given. Activity calls are given as the source filed them. The call rests on the fitted dose curve; in most records, active means well fitted inhibition curve with a large enough effect; inconclusive means small, poorly fitted or top-dose-only effect; inactive means flat fitted curve, though single readings scatter. Non-standard residues stand in square brackets, D forms with d. Residues, ends and D or L forms follow the SMILES beside them. *: point of attachment. Benzoyl(4-tBu) = CC(C)(C)c1ccc(C(=O)*)cc1; Lys(Et2) = CCN(CC)CCCC[C@H](N)C(=O)O
# Assay: BET inhibitor-based combinations targeting novel dependencies in MECOM-rearranged (r) AML: AML-194 cell line (AID 2202237; further: nearly all actives have a fitted effect of over 40% in size)
# Conditions: AML-194 (MECOM-r AML) viability, CellTiter-Glo, 48 h; series mostly up to 46 µM
# Source text: Ecotropic viral insertion site 1 (EVI1) is located on chromosome 3q26.2 as part of the MECOM (MDS and EVI1 complex) locus. Under normal hematopoiesis, EVI1 is a regulator of hematopoietic stem cell maintenance and self-renewal and EVI1 levels decrease as the cells differentiate. In approximately 5-10% of de novo acute myeloid leukemia (AML) EVI1 is aberrantly expressed, including Chromosomal inv(3)(q21;q26.2) or t(3;3)(q21;q26.2) alterations (MECOM-r) that account for about 50% of AML with EVI1 overexpression 31. AMLs with high levels of EVI1 have a poor prognosis and an overall survival time averaging between 10-14 months. EVI1 overexpression confers resistance in leukemia cells, highlighting the need to develop new targeted therapies for EVI1 overexpressing AMLs.
# Here, we performed an unbiased chemical drug screening by evaluating the single agent activity of a collection of 2,480 oncology-focused, approved and investigational drugs (NCATS Mechanism Interrogation Plates, MIPE v5.0) against a panel of seven AML cell lines. These included four MECOM-r cell-lines (AML-191, AML-194, UCSD-AML1 and HNT-34) and three non-MECOM-r AMLs (MV4-11, OCI-AML3 and SET-2). Exploiting the mechanistic redundancy built in the library, we identified target-level sensitivities in MECOM-r AML cells and relative activity as compared to other AML subtypes.
# A collection of 2480 mechanistically annotated dugs (MIPE v5.0) was used to screen four 3q26.2 rearranged AML cell lines and three non-3q26.2 rearranged AML cell lines. This library purposely exploits redundancy by including multiple inhibitors of key onco-targets, while simultaneously encompassing mechanistic diversity, targeting more than 800 distinct mechanisms of action. Briefly, cells were seeded in 5 uL of growth media using a Multidrop Combi dispenser into 1536 well white polystyrene tissue culture treated plates (Corning) at a density of 500cells/well. For each cell-line, for each of the 2480 drugs in MIPE v5.0 library, an 11-point dose curve was generated via a 1536 pin-tool. Plates were incubated for 48 hr at standard incubator conditions, covered by a stainless steel gasketed lid to prevent evaporation. Cell viability was determined by luminescence based, Cell Titer Glo assay (Promega). In detail, 3 uL of Cell Titer Glo were added to each well and plates were incubated at room temperature for 15 min with a stainless-steel lid in place. Luminescence readings were taken using a Viewlux (PerkinElmer) with a 2 s exposure time per plate. Compound dose-response curves were normalized to DMSO and empty well controls on each plate. Quantitative drug activity data from dose-response curves was determined utilizing area Under the Curve (AUC) and Z-transformed AUC (Z-AUC, a mean-centering transformation applied to each individual cell-line screened).
# Potency means the concentration at half of the fitted maximal effect.
row,Structure (SMILES),Potency
1,C[C@H](Nc1nc(N[C@H](C)C(F)(F)F)nc(-c2cccc(Cl)n2)n1)C(F)(F)F,inactive
2,COC1CCC(N2C(=O)CNc3ncc(-c4ccc(C(C)(C)O)nc4)nc32)CC1 (stereo not given),1.66 µM (active)
3,CC(C)(NS(=O)(=O)c1ccc2c(Cl)cnc(N=C(N)N)c2c1)C(=O)O,inactive
4,Cc1cnc(-c2ccccc2C(C)C)nc1NCc1ccc(-n2ccnn2)cc1,inactive
5,C[C@H](CCC(=O)O)[C@H]1CC[C@H]2[C@@H]3[C@H](O)C[C@@H]4C[C@H](O)CC[C@]4(C)[C@H]3CC[C@]12C,inactive
6,COc1cc2c(cc1OC(C)C)[C@H](c1ccc(Cl)cc1)N(c1ccc(N(C)CC3CCC(N4CCN(C)C(=O)C4)CC3)cc1)C(=O)C2 (stereo not given in full),10.5 µM (active)
7,COCCNCCCn1c(C(=O)CF)c(-c2ccc(C)cc2)c2c(N)ncnc21,inactive
8,CCC(=O)Nc1cccc(Oc2nc(Nc3ccc(N4CCN(C)CC4)cc3OC)ncc2Cl)c1,23.5 µM (active)
9,COc1ccc([C@@H]2CC(=O)c3c(O)cc(O[C@@H]4O[C@H](CO[C@@H]5O[C@@H](C)[C@H](O)[C@@H](O)[C@H]5O)[C@@H](O)[C@H](O)[C@H]4O)cc3O2)cc1O,inactive
10,O=C(/C=C/c1ccc(CN(CCO)CCc2c[nH]c3ccccc23)cc1)NO,0.332 µM (active)
11,Cc1ccc(NC(=O)[C@H]2CCCN(C(=O)c3c(C)cccc3F)[C@H]2c2ccc(NC3CCCC3)cc2)cc1C(F)(F)F,inactive
12,CC(C)C(N)C(=O)OCC(CO)OCn1cnc2c(=O)[nH]c(N)nc21 (stereo not given),inactive
13,Cc1[nH]c(/C=C2\C(=O)Nc3ccc(S(=O)(=O)Cc4c(Cl)cccc4Cl)cc32)c(C)c1C(=O)N1CCC[C@@H]1CN1CCCC1,9.34 µM (active)
14,CC(=O)c1ccc2c(c1)c1cc(C(C)=O)ccc1n2CCNC(C)C,1.32 µM (active)
15,C[C@H](O)[C@@H]1C(=O)N2C(C(=O)O)=C(S[C@@H]3CN[C@H](CNS(N)(=O)=O)C3)[C@@H](C)[C@@H]12,inactive
16,O=C(O)/C=C/c1ccc(Cn2ccnc2)cc1,inactive
17,CC[C@@]1(O)C(=O)OCc2c1cc1n(c2=O)Cc2c-1nc1ccccc1c2CCNC(C)C,0.0132 µM (active)
18,COc1cc(C(C)C)c2c(c1)S(=O)(=O)N(COc1cc(=O)n3cccc(OCCN4CCCCC4)c3n1)C2=O,23.5 µM (active)
19,Cc1nc2ccc(CN(C)c3ccc(C(=O)N[C@@H](CCC(=O)O)C(=O)O)s3)cc2c(=O)[nH]1,0.332 µM (active)
20,COc1ccccc1-c1cccc(-c2c(O)c3cc(C#N)c(Cl)cc3[nH]c2=O)c1,inactive

row,Structure (SMILES),Potency
1,O=C(Cc1ccccc1)Nc1nnc(CCSCCc2nnc(NC(=O)Cc3ccccc3)s2)s1,inactive
2,CN[C@H]1CN(c2ccc3c(=O)c(C(=O)O)cn(-c4nccs4)c3n2)C[C@@H]1OC,1.52 µM (active)
3,CCc1cc(/C(C)=N/OCc2ccc(C3CCCCC3)c(C(F)(F)F)c2)ccc1CN1CC(C(=O)O)C1,inactive
4,C=CC(=O)Nc1cc2c(Nc3ccc(F)c(Cl)c3)ncnc2cc1C#CC(C)(C)N1CCN(C)CC1,4.68 µM (active)
5,CCCCN(CCCC)CCC(O)c1cc2c(Cl)cc(Cl)cc2c2cc(C(F)(F)F)ccc12 (stereo not given),29.5 µM (active)
6,C=CC(=O)Nc1ccc(F)c(-c2ncnc3[nH]cc(C(=O)OCC)c23)c1,inactive
7,CCn1c(=O)c2c(nc(/C=C/c3ccc(OC)c(OC)c3)n2C)n(CC)c1=O,inactive
8,CC(C)[C@H]1C(=O)N[C@@H](CCCN=C(N)N)C(=O)NCC(=O)N[C@@H](CC(=O)O)C(=O)N[C@H](Cc2ccccc2)C(=O)N1C,inactive
9,Cc1cnc(NC(=O)Nc2cc(Br)c(C)cc2OC[C@@H]2CNCCO2)cn1,4.17 µM (active)
10,CCS(=O)(=O)Nc1ccc(Oc2ccc(F)cc2F)c(-c2cn(C)c(=O)c3[nH]ccc23)c1,0.0833 µM (active)
11,N#Cc1ccc(C(c2ccc(C#N)cc2)n2cncn2)cc1,inactive
12,CCCCCCCCCCCC(CC1OC(=O)C1CCCCCC)OC(=O)C(CC(C)C)NC=O (stereo not given),inactive
13,COc1ccc(S(=O)(=O)N(C(C)=O)c2ccccc2/C=C/c2cc[n+]([O-])cc2)cc1,0.833 µM (active)
14,O=C(NCc1ccccc1)[C@H](Cc1ccccc1)NC(=O)[C@H]1O[C@@H]1C(=O)NCCc1ccc(O)cc1,inactive
15,CN(C)C[C@@H]1CCn2cc(c3ccccc32)C2=C(C(=O)NC2=O)c2cn(c3ccccc23)CCO1,5.9 µM (active)
16,COC[C@@H](c1ccc(C(F)(F)F)cc1)N1CCN(C2(C)CCN(C(=O)c3c(C)ncnc3C)CC2)C[C@@H]1C,inactive
17,O=C(CCCCCCC(=O)N/N=C/c1ccc(N(c2ccccc2)c2ccccc2)cc1)NO,7.42 µM (active)
18,C[C@H]1CNCCCN1S(=O)(=O)c1cccc2cncc(F)c12,inactive
19,COc1cc2c(NC3CCN(C)CC3)nc(N3CCCN(C)CC3)nc2cc1OCCCN(C)C,inactive
20,CCN(CC)CCCC[C@H](NC(=O)[C@H](CC(C)C)NC(=O)[C@H](C)NC(=O)[C@H](Cc1ccccc1)NC(=O)c1ccc(C(C)(C)C)cc1)C(=O)N[C@@H](CO)C(=O)OC ({Benzoyl(4-tBu)}-FAL[Lys(Et2)]S-OMe),inactive
